Source: PubChem BioAssay
HT1080NT lethal: qHTS for induction of synthetic lethality in tumor cells producing 2HG: qHTS for the HT-1080-NT fibrosarcoma cell line; AID 686970, 2013; Potency, µM (highest dose often 46.1 µM), for the others: at the top dose activity, negative = less viability, usual class: cytotoxic; HT-1080-NT fibrosarcoma viability, CellTiter-Glo ATP luminescence, 48 h; hit rate 1.6% among 360,000;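 note: NT is the 2HG producing partner of a matched IDH1 knockdown line; potency is the fitted concentration of half-maximal effect; 0% = DMSO-treated cells and -100% = media-only wells without cells; nearly all actives have a fitted effect of over 55% in size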
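Toxicity toward the 2HG-producing NT line was scored as %Activity, normalised to DMSO and no-cell wells, from CellTiter-Glo luminescence after 48 hours' treatment.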
TDP1 cell CPT: qHTS for Inhibitors of human tyrosyl-DNA phosphodiesterase 1 (TDP1): qHTS in cells in presence of CPT | chicken DT40 Tdp1-/-;hTDP1 cells + 20 nM CPT, ATP luminescence, 48 h | Potency, µM (top dose mostly 46.2 µM), without a hit: top-dose activity change, negative = growth inhibition, most hits filed as inhibitors | hit rate 12% among 420,000; note: potency is the fitted concentration of half-maximal effect; nearly all actives have a fitted effect of over 55% in size
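Chicken DT40 Tdp1-/- cells complemented with human TDP1, 400 cells/well, exposed to compounds plus 20 nM camptothecin for at least 48 h at 37 C; viability read as ATP content by CellTiter-Glo luminescence.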
IL1B secr inh: qHTS for Inhibitors of Inflammasome Signaling: IL-1-beta AlphaLISA Primary Screen | THP-1 LPS/ATP IL-1B secretion, AlphaLISA, 16 h; stronger effect = lower value | activity change, % at 57.5 µM | hit rate 4.7% among 360,000 | AID 743279, 2014; in the data active = activity change below about -50%; inconclusive = mostly about -30% to -49%
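Secreted IL-1B measured by AlphaLISA bead assay after 16 h compound exposure of THP-1 cells; compounds (final up to 57.5 uM) added 1 h before LPS (250 ng/mL) and ATP (1.25 mM) stimulation; lower signal means less secretion.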
HT1080 IDH1KD tx: qHTS for induction of synthetic lethality in tumor cells producing 2HG: qHTS for the HT-1080-IDH1KD cell line. HT-1080 IDH1 knockdown viability, ATP luminescence, 48 h. Potency, µM (top dose mostly 46.1 µM), inactives show top-dose activity, negative = toxicity, usual class: cytotoxic. hit rate 2% among 360,000;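 note: potency is the fitted concentration of half-maximal effect; 0% = DMSO wells and -100% = cell-free medium wells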
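Assay cells: HT-1080 with IDH1 knockdown, 750 per well, RPMI/5% FBS. Exposure: 48 h at 37 °C following 2 h pre-incubation. Read: CellTiter-Glo luminescence; fitted concentration-response, curve class assigned.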
DT40 TDP1 no CPT: qHTS for Inhibitors of human tyrosyl-DNA phosphodiesterase 1 (TDP1): qHTS in cells in absence of CPT. DT40 Tdp1-/- hTDP1 cells, no CPT, ATP luminescence, 48 h. Potency, µM (series often up to 46.2 µM), without a hit: at the highest dose activity change, negative = growth inhibition, usual class: inhibitors. hit rate 15% among 420,000. AID 686978, 2013; note: potency is the fitted concentration of half-maximal effect; nearly all actives have a fitted effect of over 55% in size
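Seeded 400 DT40-hTDP1 cells/well (vehicle DMSO, no 20 nM CPT); pinned compounds; ≥48 hr at 37 °C; CellTiter-Glo luminescence as viability measure.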
An asterisk follows results filed as active; i = inactive; ? = inconclusive; nt = no result shown; [ ] = remark or other dose. This is a sample that favours compounds with a hit; in the whole collection about 19% have one here. Unless noted, calls come from the whole dose curve; as a rule, active = well fitted curve in the direction sought with a large enough effect; inconclusive = small, poorly fitted or top-dose-only effect, or another doubt; inactive = no such curve, though single readings can be large; an effect the other way counts as inactive or inconclusive. Unless noted, % is set by controls: 0 for no effect and ±100 for the full control effect.

SMILES | HT1080NT lethal | TDP1 cell CPT | IL1B secr inh | HT1080 IDH1KD tx | DT40 TDP1 no CPT
CC1CCCCN1C(=O)CN1CCC(c2nc3ccc(Cl)cc3[nH]2)CC1 (configuration not stated) | -19% | ? | -12 | -10% | 23µM*
CCCC(=O)N(CCN1CCOCC1)c1nc2c(C)cccc2s1 | 0% | -27% | -51* | 1% | 10%
CCCNC(=O)c1ccc(Cn2c(SCC(=O)NC(C)C)nc3ccccc3c2=O)cc1 | nt | -18% | nt | nt | -5%
CCc1ccc(OCCNC(=O)c2ccccc2SCc2ccc(F)cc2)cc1 | -6% | ? | 13 | -1% | 26µM*
CCCNC(=O)CN(CCc1ccccc1)S(C)(=O)=O | 19% | ? | -10 | 8% | -11%
COc1ccc(CC(=O)NCC2CCCN(Cc3ccc(SC)cc3)C2)cc1 (configuration not stated) | 7% | 1% | 0 | 2% | -30%
O=C(NC1(O)C(=O)c2ccccc2C1=O)c1ccccc1 | 8% | 26µM* | -8 | 16% | ?
Cc1cccc(N2CCN(C(=O)COc3cc4oc(=O)cc(C)c4cc3Cl)CC2)c1C | 10% | -25% | 18 | 10% | -13%
CCOC(=O)C1=C(COC(=O)CNS(=O)(=O)c2ccc(C)cc2)NC(=O)NC1C (configuration not stated) | 0% | -15% | i | -1% | -6%
CCN(CC)S(=O)(=O)c1ccc2oc(Nc3ccc(OC)cc3OC)nc2c1 | ? | ? | 25 | ? | 18µM*
COc1ccccc1CC1(C)C(=O)Nc2ccc(S(=O)(=O)NC3CCCCC3)cc21 (configuration not stated) | -7% | 21µM* | -5 | -9% | ?
Cc1ccccc1CS(=O)(=O)c1nnc([C@H](CC(C)C)NC(=O)OC(C)(C)C)o1 | 11µM* | 2.2µM* | -67* | 4µM* | 2.8µM*
O=S(=O)(Nc1ccc(O)c(Sc2nc3ccccc3s2)c1)c1ccc(Cl)cc1 | 2% | -29% | ? | -17% | -24%
CC(C)Cn1c(C(C)C)nc([N+](=O)[O-])c1S(=O)(=O)c1ccc(F)cc1 | 3.5µM* | 2.3µM* | -89* | 7.1µM* | 3.3µM*
CC(=O)Nc1cc(-c2ccccc2F)cn2c(-c3ccccc3)cnc12 | -17% | 16µM* | -25 | -16% | ?
CC(=O)Nc1cccc(-c2ccnc3c2CC(C(=O)Nc2cccc(Oc4ccccc4)c2)O3)c1 (configuration not stated) | ? | ? | -8 | ? | ?
Cc1ccc(C(=O)NC(=S)c2c(C)cc3ccccn23)cc1 | -4% | ? | -12 | -13% | ?
CCNC(=O)c1c(C)oc2ncn(C)c(=O)c12 | nt | -9% | nt | nt | -19%
Cc1cc(NC(=O)/C(C#N)=C/c2ccc(-c3ccc(SC(F)F)cc3)o2)n(-c2ccccc2)n1 | 7% | ? | -6 | 4% | 18µM*
CCCC(=O)Nc1ccc(S(=O)(=O)Nc2cc(OC)ncn2)cc1 | 0% | -1% | 19 | 8% | 14%
CN(CCOc1ccccc1)CC(=O)Nc1ccc(Cl)c(S(=O)(=O)N(C)C)c1 | 4% | 8% | -51* | -4% | ?
CCOC(=O)Cn1c(=O)oc2cc(S(=O)(=O)Nc3cc(OC)cc(OC)c3)ccc21 | nt | 16µM* | nt | nt | 21µM*
O=C(CSc1nc2ccccc2c(=O)[nH]1)Nc1ccc(N2CCOCC2)cc1 | 1% | 16µM* | 7 | -7% | -32%
Cn1c(=O)c2c(ncn2CC(O)CNc2ccc(Br)cc2)n(C)c1=O (configuration not stated) | -9% | -26% | 17 | 2% | ?
COC(=O)[C@@]12C[C@@H](CC(=O)N3CCCCC3)C(=O)N(Cc3ccco3)C1=CCC(C)(C)C2 | 11% | 23µM* | -2 | 4% | ?
SMILES | HT1080NT lethal | TDP1 cell CPT | IL1B secr inh | HT1080 IDH1KD tx | DT40 TDP1 no CPT
C[C@]12CCC(=O)C=C1[C@@H]1C[C@@H]1[C@H]1[C@@H]3[C@@H]4C[C@@H]4[C@@]4(CCC(=O)O4)[C@@]3(C)CC[C@@H]12 | nt | 8.4µM* | nt | nt | 7.5µM*
CN(C)CCN1CCN(C2CN(C3CCCCC3)S(=O)(=O)C2)CC1 (configuration not stated) | 17% | ? | 23 | 15% | -7%
CCOc1ncccc1C(=O)Nc1cccc(S(=O)(=O)NC2=NCCC2)c1 | -7%[9.24 µM] | -10% | -2 | -2% | -4%
COc1ccc(CC(=O)NCc2ccc(-n3cccc3)cc2)cc1OC | 4.6µM* | 2.3µM* | 21 | 1.8µM* | 2.3µM*
COc1ccc(-c2n[nH]c(=S)n2/N=C/C=C/c2ccccc2OC)cc1 | -9% | ? | 0 | -4% | ?
COc1ccc(NC(=O)CSc2nccn2Cc2ccc(F)cc2)c(OC)c1 | 2% | 1% | 20 | 3% | -7%
CN(C)/C=C\C(=C/C(=O)C(F)(F)F)Nc1ccccc1Oc1ccccc1 | -12% | ? | -98* | -27% | 18µM*
COc1ccc(N2CCN(C(=O)CCc3c(C)nc4cc(-c5ccc(Cl)cc5)nn4c3C)CC2)cc1 | nt | 2% | nt | nt | -29%
COC1=CC(=O)CC(C)C12Oc1c(Cl)c(OC)cc(OC)c1C2=O (configuration not stated) | ? | ? | -15 | ? | ?
COc1cccc(CN2CCN(CC#Cc3ccccc3)CC2CCO)c1 (configuration not stated) | -7% | -36% | 5 | -13% | ?
N#Cc1cc2c(nc1SCC(O)CS(=O)(=O)Cc1ccc(Cl)cc1)CCCC2 (configuration not stated) | -27% | ? | -61* | -29% | ?
CC(=O)NC(=S)Nc1cccc2c(C)cc(C)nc12 | 3% | 1% | 27 | 0% | -10%
CCN(C(=O)CCn1cnc2onc(-c3ccc(F)cc3)c2c1=O)c1ccc(OC)cc1 | nt | 16µM* | nt | nt | 18µM*
CCOc1ccccc1NC(=O)Cn1c(=O)n(Cc2nc(C)no2)c(=O)c2ccccc21 | nt | -10% | nt | nt | -19%
COC(=O)c1ccc(CSc2nnc(Nc3ccc(C)cc3)s2)o1 | 8% | ? | -5 | 2% | ?
O=S(=O)(Nc1cccnc1)c1cccc(C(F)(F)F)c1 | -6% | -9% | -4 | 1% | -13%
CCN(CC)c1ccc(NC(=O)c2cccc(F)c2)c(C)c1 | ? | 4.6µM* | -6 | 16µM* | 3.3µM*
CCN(CCCNC(=O)c1ccc(Sc2ccc(Cl)cc2)c(NC(C)=O)c1)c1ccccc1 | nt | ? | nt | nt | 23µM*
COC(=O)C1=C(C)NC(C)=C(C(=O)OC)C1c1ccccc1OCc1c(C)no[n+]1[O-] | -1% | ? | 2 | 2% | ?
Cc1cccc(C)c1NC(=O)C(C1CC1)n1c(=O)c(-c2cc3ccccc3[nH]2)nc2ccccc21 (configuration not stated) | -4% | ? | -7 | ? | ?
